Test results from PubChem BioAssay AID1159580 (chemical genetic matrix, 2015).
Hit rate of the full screen: of about 5,500 compounds, about 2,000 (36%) were called active. Roughly 18% stayed inconclusive and do not appear here. Cut-off read from the data, not from the text of the source: active = normalized growth mostly below about 0.91 (no sharp cut-off); inconclusive = no clear call, values can overlap the other calls; inactive = mostly above about 0.92. The list shows a part of the results.

Experiment: chemical genetic growth profiling, strain panel (AID 1159580);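 note: tested at 20 µM; growth read once vehicle control cultures reached saturation at 30 °C; 1 = growth at the plate median or of vehicle wells; lower values mean less growth of the strain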
Conditions: growth OD

Measured: normalized growth

Oc1ccc2c3c1OC1[C@@H](O)CC[C@@]4(O)[C@@H](C2)N(CC2CCC2)CC[C@]314 (some centres not stated)
inactive: S. cerevisiae deletion strains, locus YJR075W, strain HOC1, active compounds read low 1.03 | S. cerevisiae deletion strains, locus YKL009W, strain mrt4, active compounds read low 1 | S. cerevisiae deletion strains, locus YKL068W, active compounds read low 1.01 | S. cerevisiae deletion strains, locus YKL085W, strain MDH1 (second series), active compounds read low 1 | S. cerevisiae deletion strains, locus YKL085W, strain MDH1, active compounds read low 1 | S. cerevisiae deletion strains, locus YKL160W, strain elf1, active compounds read low 0.992 | S. cerevisiae deletion strains, locus YKL190W, strain CNB1, active compounds read low 1.01 | S. cerevisiae deletion strains, locus YKR001C, strain vps1, active compounds read low 1.01 | S. cerevisiae deletion strains, locus YKR026C, strain gcn3, active compounds read low 0.952 | S. cerevisiae deletion strains, locus YKR091W, strain srl3, active compounds read low 0.992 | S. cerevisiae deletion strains, locus YLL001W, strain dnm1, active compounds read low 0.978 | S. cerevisiae deletion strains, locus YLL026W, active compounds read low 0.999 | S. cerevisiae deletion strains, locus YLL041C, strain sdh2, active compounds read low 0.993 | S. cerevisiae deletion strains, locus YLR027C, strain aat2, active compounds read low 1 | S. cerevisiae deletion strains, locus YLR039C, strain RIC1, active compounds read low 1.04 | S. cerevisiae deletion strains, locus YLR058C, strain SHM2, active compounds read low 1.02 | S. cerevisiae deletion strains, locus YLR102C, strain apc9, active compounds read low 1.01 | S. cerevisiae deletion strains, locus YLR113W, strain HOG1, active compounds read low 0.971 | S. cerevisiae deletion strains, locus YLR221C, strain rsa3, active compounds read low 1.02 | S. cerevisiae deletion strains, locus YLR258W, strain gsy2, active compounds read low 1.01 | S. cerevisiae deletion strains, locus YLR262C, strain YPT6 (second series), active compounds read low 0.986 | S. cerevisiae deletion strains, locus YLR262C, strain YPT6, active compounds read low 1.01 | S. cerevisiae deletion strains, locus YLR268W, strain sec22, active compounds read low 1.06 | S. cerevisiae deletion strains, locus YLR320W, strain mms22, active compounds read low 1.01 | S. cerevisiae deletion strains, locus YLR330W, strain CHS5, active compounds read low 1.01 | S. cerevisiae deletion strains, locus YLR342W, strain FKS1 (second series), active compounds read low 1.01 | S. cerevisiae deletion strains, locus YLR342W, strain FKS1, active compounds read low 1 | S. cerevisiae deletion strains, locus YLR357W, strain rsc2, active compounds read low 0.967 | S. cerevisiae deletion strains, locus YLR370C, strain arc18, active compounds read low 0.989 | S. cerevisiae deletion strains, locus YLR371W, strain rom2, active compounds read low 1.02 | S. cerevisiae deletion strains, locus YLR384C, strain iki3, active compounds read low 0.991 | S. cerevisiae deletion strains, locus YLR418C, strain cdc73, active compounds read low 1.03 | S. cerevisiae deletion strains, locus YML016C, strain PPZ1, active compounds read low 1.01 | S. cerevisiae deletion strains, locus YML032C, strain rad52, active compounds read low 1.03 | S. cerevisiae deletion strains, locus YML120C, strain ndi1, active compounds read low 1 | S. cerevisiae deletion strains, locus YML124C, strain tub3, active compounds read low 1.01 | S. cerevisiae deletion strains, locus YMR058W, strain fet3, active compounds read low 1.02 | S. cerevisiae deletion strains, locus YMR078C, strain ctf18, active compounds read low 1.02 | S. cerevisiae deletion strains, locus YMR125W, strain sto1, active compounds read low 0.982 | S. cerevisiae deletion strains, locus YMR129W, active compounds read low 1 | S. cerevisiae deletion strains, locus YMR205C, strain PFK2, active compounds read low 0.993 | S. cerevisiae deletion strains, locus YMR223W, strain ubp8, active compounds read low 1.01 | S. cerevisiae deletion strains, locus YMR231W, strain pep5, active compounds read low 1 | S. cerevisiae deletion strains, locus YMR263W, strain SAP30, active compounds read low 1.02 | S. cerevisiae deletion strains, locus YMR307W, strain GAS1, active compounds read low 1.04 | S. cerevisiae deletion strains, locus YNL067W, strain RPL9B, active compounds read low 1.03 | S. cerevisiae deletion strains, locus YNL071W, strain lat1, active compounds read low 1 | S. cerevisiae deletion strains, locus YNL128W, strain TEP1, active compounds read low 1.03 | S. cerevisiae deletion strains, locus YNL153C, strain GIM3, active compounds read low 1.03 | S. cerevisiae deletion strains, locus YNL183C, strain NPR1, active compounds read low 0.914 | S. cerevisiae deletion strains, locus YNL209W, strain ssb2, active compounds read low 1.01 | S. cerevisiae deletion strains, locus YNL233W, strain BNI4, active compounds read low 1.02 | S. cerevisiae deletion strains, locus YNL248C, strain rpa49, active compounds read low 0.92 | S. cerevisiae deletion strains, locus YNL250W, strain rad50, active compounds read low 1.01 | S. cerevisiae deletion strains, locus YNL271C, strain bni1, active compounds read low 1.01 | S. cerevisiae deletion strains, locus YNL298W, strain CLA4, active compounds read low 1.01 | S. cerevisiae deletion strains, locus YNL307C, strain MCK1, active compounds read low 1.01 | S. cerevisiae deletion strains, locus YNL322C, strain KRE1 (second series), active compounds read low 0.999 | S. cerevisiae deletion strains, locus YNL322C, strain KRE1, active compounds read low 1.01 | S. cerevisiae deletion strains, locus YNR049C, strain mso1, active compounds read low 0.988 | S. cerevisiae deletion strains, locus YNR052C, strain pop2, active compounds read low 1.01 | S. cerevisiae deletion strains, locus YOL006C, strain TOP1, active compounds read low 1.04 | S. cerevisiae deletion strains, locus YOL012C, strain htz1 0.773 | S. cerevisiae deletion strains, locus YOL147C, strain pex11, active compounds read low 1.01 | S. cerevisiae deletion strains, locus YOR001W, strain rrp6, active compounds read low 0.997 | S. cerevisiae deletion strains, locus YOR061W, strain CKA2, active compounds read low 1.01 | S. cerevisiae deletion strains, locus YOR069W, strain VPS5, active compounds read low 1.01 | S. cerevisiae deletion strains, locus YOR070C, strain gyp1, active compounds read low 1 | S. cerevisiae deletion strains, locus YOR080W, strain dia2, active compounds read low 0.988 | S. cerevisiae deletion strains, locus YOR083W, strain WHI5, active compounds read low 0.987 | S. cerevisiae deletion strains, locus YOR106W, strain vam3, active compounds read low 0.993 | S. cerevisiae deletion strains, locus YOR136W, strain idh2, active compounds read low 1.02 | S. cerevisiae deletion strains, locus YOR144C, strain elg1, active compounds read low 1.01 | S. cerevisiae deletion strains, locus YOR184W, strain ser1, active compounds read low 1.01 | S. cerevisiae deletion strains, locus YOR231W, strain MKK1, active compounds read low 0.96 | S. cerevisiae deletion strains, locus YOR265W, strain rbl2, active compounds read low 1 | S. cerevisiae deletion strains, locus YOR270C, strain vph1, active compounds read low 0.997 | S. cerevisiae deletion strains, locus YOR290C, strain snf2, active compounds read low 1.02 | S. cerevisiae deletion strains, locus YOR316C, strain cot1, active compounds read low 1.02 | S. cerevisiae deletion strains, locus YPL051W, strain arl3, active compounds read low 1.01 | S. cerevisiae deletion strains, locus YPL055C, strain LGE1, active compounds read low 1.05 | S. cerevisiae deletion strains, locus YPL078C, strain atp4, active compounds read low 0.984 | S. cerevisiae deletion strains, locus YPL106C, strain sse1, active compounds read low 1.01 | S. cerevisiae deletion strains, locus YPL240C, strain hsp82, active compounds read low 0.997 | S. cerevisiae deletion strains, locus YPL241C, strain CIN2, active compounds read low 1.01 | S. cerevisiae deletion strains, locus YPL256C, strain CLN2, active compounds read low 0.972 | S. cerevisiae deletion strains, locus YPR119W, strain clb2, active compounds read low 1.01 | S. cerevisiae deletion strains, locus YPR141C, strain kar3, active compounds read low 1.02 | S. cerevisiae deletion strains, locus YPR163C, strain tif3, active compounds read low 1.01 | S. cerevisiae deletion strains, locus YPR167C, strain met16, active compounds read low 1.02 | S. cerevisiae deletion strains, strain wtn01, active compounds read low 1.02 | S. cerevisiae strains, strain wild type, active compounds read low 1.02
